Only some compounds are listed: those with a hit (about 2.9% of all), similar ones and a draw of the others.
H9c2 protect: protects H9c2 cardiomyocytes from peroxide injury. 0.63% of 360,000 active. H2O2 injury protection, ATPLite, 2 h. protection from H2O2 cell death, % at 20 µM;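 active = compounds giving at least 50% protection of heart cells from peroxide-induced death in the single-dose screen, raw or plate-pattern-corrected value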;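 note: 0% = DMSO wells with peroxide and 100% = DMSO wells without peroxide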
PfGluPho inh: PfG6PD (Plasmodium falciparum) enzyme inhibition; PfGluPho enzyme, NADPH resazurin-diaphorase fluorescence; inhibition, % at 20 µM; 0.78% of 350,000 active;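 active = inhibition reaching at least a set limit at 20 µM in the primary screen, cut at about 59% in these data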;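 note: 0% = DMSO wells with substrate and 100% = DMSO wells lacking glucose-6-phosphate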
A3G deaminase: inhibitors of human APOBEC3G DNA deaminase. Q9HC16. 0.28% of 330,000 active. inhibition, % at 20 µM. recombinant A3G, ssDNA deamination FAM/TAMRA fluorescence;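 active = inhibition of at least 40% at 20 µM, with no more than 30% in the related APOBEC3A deaminase screen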;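 note: plate controls were DMSO wells with A3G for no effect and wells lacking A3G enzyme for full effect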
Target sequence (Q9HC16 whole entry, looked up): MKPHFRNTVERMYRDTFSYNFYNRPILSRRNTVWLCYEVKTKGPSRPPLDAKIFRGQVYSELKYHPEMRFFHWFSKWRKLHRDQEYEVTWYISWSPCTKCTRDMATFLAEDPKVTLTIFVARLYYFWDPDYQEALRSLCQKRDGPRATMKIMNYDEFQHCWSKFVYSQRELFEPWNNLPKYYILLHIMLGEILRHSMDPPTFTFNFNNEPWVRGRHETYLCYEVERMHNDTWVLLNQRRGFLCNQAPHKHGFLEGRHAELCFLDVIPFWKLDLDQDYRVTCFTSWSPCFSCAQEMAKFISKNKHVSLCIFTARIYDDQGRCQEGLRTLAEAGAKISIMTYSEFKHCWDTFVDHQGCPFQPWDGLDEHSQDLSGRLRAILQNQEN
NadD block: inhibitors of Staphylococcus aureus NadD | 0.78% of 360,000 active | purified NadD enzyme, colorimetric absorbance read-out | inhibition, % at 20 µM | AID 602399; in the data active = inhibition above about 26%
TAG inh: reduces triacylglycerol accumulation in H9c2 cells; Nile Red lipid (TAG) fluorescence; cells loaded with 200 µM oleic acid; 0.66% of 230,000 active; inhibition, % at 12.5 µM; AID 651582;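 active = pattern-corrected inhibition of lipid staining of at least 50% with the nuclear-stain viability signal not falling by more than 50%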;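 note: 0% = DMSO wells and 100% = triacsin C control wells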
APOBEC3A inh: inhibitors of human APOBEC3A DNA deaminase. recombinant A3A, FAM/TAMRA ssDNA deamination fluorescence. inhibition, % at 20 µM. 0.41% of 330,000 active. AID 493011;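 active = at least 40% inhibition at 20 µM here, with at most 30% in a related deaminase screen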;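 note: plate controls were A3A with DMSO for no effect and wells lacking A3A enzyme for full effect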
Target sequence (P31941 whole entry, looked up): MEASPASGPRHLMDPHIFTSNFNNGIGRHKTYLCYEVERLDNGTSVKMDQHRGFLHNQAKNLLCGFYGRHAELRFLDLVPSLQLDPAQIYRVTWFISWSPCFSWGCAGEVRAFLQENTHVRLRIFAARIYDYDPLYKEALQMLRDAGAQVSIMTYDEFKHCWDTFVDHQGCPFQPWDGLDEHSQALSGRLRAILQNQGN
PfGluPho conf: confirmation of Plasmodium falciparum G6PD inhibitors; shares compounds with PfGluPho inh; 34% of 2,400 active; recombinant PfGluPho, NADPH-diaphorase-resazurin fluorescence; inhibition, % at 20 µM;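 active = inhibition of at least 50% at 20 µM in any single replicate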;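 note: 0% = DMSO with substrate and 100% = DMSO lacking glucose-6-phosphate substrate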
Diaph ctr 10uM: inhibits diaphorase or oxidizes, flagging false PfG6PD hits; shares compounds with PfGluPho inh; 39% of 820 active; diaphorase-coupled resazurin reduction, fluorescence, NADPH 10 uM; inhibition, % at 20 µM; AID 504862;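 active = average inhibition reaching 50% or more with the compound at 20 µM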;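 note: resorufin red fluorescence formed as diaphorase reduces resazurin using NADPH; 0% = DMSO with enzyme and 100% = DMSO without enzyme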
Diaphorase 30uM: counter-screen for P. falciparum G6PD inhibitors: diaphorase inhibitors, oxidizers | shares compounds with PfGluPho inh | Diaphorase/resazurin coupled assay, resorufin fluorescence, 30 uM NADPH | inhibition, % at 20 µM | 29% of 820 active | AID 504863;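 active = inhibition averaging 50% or more, tested at 20 µM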;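 note: 0% = DMSO with enzyme and 100% = DMSO wells lacking diaphorase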
NadD inh conf: confirmation of Staphylococcus aureus NadD inhibitors; shares compounds with NadD block; purified S. aureus NadD, colorimetric enzyme assay; inhibition, % at 20 µM; 13% of 2,000 active; AID 624309; in the data active = inhibition mostly above about 42%, no sharp cut-off; inactive = mostly below about 42%
H9c2 TAG conf: triacylglycerol accumulation inhibition, confirmation; H9c2 lipid accumulation, Nile Red fluorescence; cells loaded with 200 µM oleic acid; 71% of 990 active; shares compounds with TAG inh; inhibition, % at 12.5 µM;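 active = mean inhibition across replicates of 40% or more; inactive = mean inhibition below 40%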;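 note: plate controls were DMSO only wells for no effect and Triacsin C treated wells for full effect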
An asterisk follows results filed as active; x = no result shown.

SMILES | H9c2 protect | PfGluPho inh | A3G deaminase | NadD block | TAG inh | APOBEC3A inh | others
CCOP(=S)(OCC)Oc1cc(C)oc(=O)c1Cl | 2 | 63* | 7 | 2 | 2 | 2 | PfGluPho conf=17
CCOC(=O)[C@]12Cc3cc(C)ccc3[C@H]1N(C(C)C)C(=O)c1ccccc12 | x | x | x | -6 | x | x
COC1C(C)OC(OC2CC(C)(O)Cc3cc4c(c(O)c32)C(=O)c2c(O)cc3c(c2C4=O)OC2OC3(C)C(O)C(N(C)C)C2O)C(OC)C1(C)OC (centres undefined) | 3 | 27 | x | -4 | -18 | x
C[C@@H]1CN([C@H](C)CO)C(=O)CCCn2nncc2CO[C@@H]1CN(C)C(=O)Oc1ccc2ccccc2c1 | 15 | 0 | x | 4 | 5 | x
COc1cccc(N2C(=O)NC(=O)/C(=C/c3ccc([N+](=O)[O-])s3)C2=O)c1 | 1 | 83* | 19 | 10 | -2 | 16 | PfGluPho conf=43
Cc1ccc2nc(-c3ccc(CN4CCC(n5c(=O)[nH]c6ccccc65)CC4)cc3)c(-c3ccccc3)nc2c1 | x | x | x | 25 | x | x
CC(O)C1C=CC=CC(=O)OC2CC3OC4C5OC5(C)CCC4(COC(=O)C4OC4(C)C(O)CO1)C2(C)C31CO1 (centres undefined) | -2 | 21 | x | 4 | 118 | x
Cc1cccc(C)c1-n1nnnc1C(CCc1ccccc1)N1CCC(n2c(=O)[nH]c3ccccc32)CC1 (centres undefined) | -13 | x | x | 30* | x | x | NadD inh conf=1
COc1ccc(C(=O)OCC2CN2c2cccc([N+](=O)[O-])c2)cc1 (centres undefined) | x | x | x | 3 | x | x
Cc1nc2ccccc2c(=O)n1-c1ccc(Cl)c(Cl)c1 | 5 | 7 | -9 | -6 | x | -5
COc1cccc(N2C(=O)NC(=O)/C(=C/c3ccc4c(c3)Cc3ccccc3-4)C2=O)c1 | -3 | 10 | 2 | 4 | -7 | 6
CCN1C(=O)NC(=O)/C(=C/c2cc(C)n(-c3sc(C)c(C)c3C#N)c2C)C1=O | 2 | 11 | -7 | 9 | 3 | -1
CCCCn1c(=O)c(C(=O)Nc2ccccc2C)c(O)c2ccccc21 | 31 | 4 | -3 | -6 | x | -1
COc1ccc2[nH]cc(CCNCc3cccnc3)c2c1 | 4 | 13 | -4 | 1 | 4 | -5
NNC(=O)c1nc[nH]c1C(=O)Nc1ccc(Cl)cc1C(=O)c1ccccc1 | 4 | -6 | -6 | 48* | x | -6 | NadD inh conf=24
Cc1noc(C)c1CSCC(=O)Nc1ccc(C#N)c(Cl)c1 | -2 | -12 | -6 | -3 | -2 | 0
O=C(OCC(=O)c1ccc([N+](=O)[O-])cc1)/C(=C\c1ccc(Cl)cc1)NC(=O)c1ccccc1 | 11 | 44 | 3 | 5 | x | -3 | PfGluPho conf=69*;Diaph ctr 10uM=-3;Diaphorase 30uM=-12
CCOc1ccc(-n2c(-c3cccs3)nc3ccccc3c2=O)cc1 | 0 | 13 | -7 | 1 | -37 | 3
CC[C@H]1CN2CCC1C[C@H]2[C@H](O)c1ccnc2ccc(OC)cc12 (some centres undefined) | -2 | 13 | -2 | 48* | -13 | -2 | NadD inh conf=-16
COc1cccc(-n2c(/C=C/c3ccc(O)c(O)c3)nc3ccccc3c2=O)c1 | 72* | 64* | -4 | 14 | 0 | 5 | PfGluPho conf=6
Cc1noc(C)c1COc1ccc(C(=O)NCC2(N(C)C)CCCCC2)cc1 | 8 | -13 | x | -1 | 17 | x
O=P(O)(O)CN1CCNCCN(CP(=O)(O)O)CCNCC1 | 7 | 4 | x | 0 | 57* | x | H9c2 TAG conf=63*
COc1ccc2nc(-c3ccc(CN4CCC(n5c(=O)[nH]c6ccccc65)CC4)cc3)c(-c3ccccc3)nc2c1 | x | x | x | 37* | x | x | NadD inh conf=20
CCCCn1c(N)c(C(=O)NCc2cccs2)c2nc3ccccc3nc21 | -19 | 31 | 1 | 6 | 67* | 3 | H9c2 TAG conf=1
O=[N+]([O-])c1cccc(O)c1 | -2 | -6 | -2 | 1 | x | 2
SMILES | H9c2 protect | PfGluPho inh | A3G deaminase | NadD block | TAG inh | APOBEC3A inh | others
O=c1[nH]c(=S)[nH]c(O)c1N=Nc1ccc(S(=O)(=O)N2CCc3ccccc32)cc1 | -10 | 26 | 3 | 49* | x | 7 | NadD inh conf=70*
CCN(CC)c1ccc(/C=C2/C(=O)NC(=O)N(Cc3ccco3)C2=O)cc1 | 9 | 20 | 36 | 10 | x | 65
O=C1C2CC(CN3CCCCC23)C2CCCCN12 (centres undefined) | -1 | x | x | -1 | x | x
CC(C)CCn1c(=O)c(C(=O)Nc2ccccc2S(N)(=O)=O)c(O)c2ccccc21 | -14 | 11 | -7 | 49* | x | -4 | NadD inh conf=23
O=C(Cc1cc(=O)oc2cc(O)ccc12)NN=Cc1ccc(N(CCCl)CCCl)cc1 | 14 | -19 | x | 54* | 4 | x | NadD inh conf=49*
COC(=O)C1=C(c2cc3ccccc3s2)C[C@@H]2CC[C@H]1N2C(=O)N1CCOCC1 | -8 | -10 | -9 | -6 | 52* | -4 | H9c2 TAG conf=45*
CCOP(=O)(CCP(=O)(OCC)OCC)OCC.C[CH2][Sn]([Cl])([Cl])[CH2]C | -10 | 13 | x | -1 | 109 | x
O=c1[nH]c2ccccc2n1C1CCN(C(CCc2ccccc2)c2nnnn2-c2ccc3c(c2)OCCO3)CC1 (centres undefined) | 17 | x | x | 25 | x | x
CC(=O)OC1N=C(c2ccc(Cl)cc2)c2cc(Br)ccc2NC1=O (centres undefined) | -1 | 78* | -5 | -5 | -25 | -5 | PfGluPho conf=47
CCOC(=O)C(NC(=O)CC)(Nc1ccc(C(O)(C(=O)OCC)C(F)(F)F)cc1C)C(F)(F)F (centres undefined) | 4 | 12 | 11 | -3 | 55* | 0 | H9c2 TAG conf=23
CCOC(=O)CC1c2ccccc2-n2nncc2CN1CC1CCCCC1 (centres undefined) | -11 | -5 | x | 0 | 1 | x
COC(=O)C1=C(c2ccc(OCc3ccccc3)cc2)C[C@@H]2CC[C@H]1N2C(=O)NCCc1ccc(F)cc1 | -18 | 22 | x | 3 | 6 | x
C[C@]12CC[C@@H](O)CC1=CCC1C2CC[C@@]2(C)C1CC[C@@H]2O (some centres undefined) | 9 | -15 | x | 7 | -9 | x
c1ccc2c(CN3CCN(C4CCCCC4)CC3)c[nH]c2c1 | 2 | 13 | 5 | 38* | 2 | -3 | NadD inh conf=-19
COC(=O)C1=C(c2ccccc2OCc2ccccc2)C[C@@H]2CC[C@H]1N2C(=O)NCc1ccc(OC)c(OC)c1 | 10 | 14 | -7 | -3 | 56* | -5 | H9c2 TAG conf=28
